The whole screen tested about 1,300 compounds, of which about 330 (25%) were called active. A selection follows. Results with a measured potency or affinity are listed apart. A number with no mark means an inactive call. The rule behind the calls is not given here.
test: MALME3 melanoma cell viability loss, dose response, orthogonal assay for MITF inhibitor project, CellTiter-Glo, cherry-picked (AID 493191); settings: CellTiter-Glo luminescence, 24 h; series mostly up to 35 µM; activity change, negative = inhibition: at the top concentration

Compound	activity change, negative = inhibition
COc1ccccc1N1CCN(/N=C\c2ccccc2)CC1	-2.09%
Cc1ccc(-c2cc3onc(-c4ccccc4)c3c(=O)n2C)cc1	-8.74%
CC(=O)CSc1ccc(-c2nc3cc(C)c(C)cc3[nH]2)cn1	1.88%
O=C(O)c1ccc(Nc2nc3c(s2)CCCC3)cc1	-11.1%
CC(C)(C)c1ccc(-c2noc(CCC(=O)NCc3ccco3)n2)cc1	8.27%
Cc1ccc(C(=O)Nc2ccccc2Cl)cc1	-2.44%
Cc1ccc(OCCCCN2CCCCC2)c(Br)c1	-0.175%
COc1ccc(Br)cc1C(C[N+](=O)[O-])c1c(N)n(C)c(=O)n(C)c1=O (stereo not drawn)	-38.4%
CN(C)CCCN(C(=O)c1ccc(Cl)s1)c1nc2cc3c(cc2s1)OCO3	-27.2%
Cc1ccc2nc(NC(=O)CCCC(=O)O)sc2c1	3.35%
CN(Cc1ccccc1)C1=CC(=[N+]2CCCC2)CC(C)(C)C1	-29.5%
CN(C)c1cc[n+](CC(=O)c2ccc(-c3ccccc3)cc2)cc1	-30.2%
CN(CC(=O)N1CCCCCC1)S(=O)(=O)c1ccccc1	-9.21%
CCN(CC)Cc1c(O)ccc2c1O/C(=C\C=C\c1ccccc1)C2=O	1.3%
Cc1cc(C)c2ccc(N)nc2c1O	-10.6%
CN(C)c1ccc(/C=C/c2cccc[n+]2[O-])cc1	1.08%
O=C(CCl)Nc1cn(-c2ccccc2)nc1-c1ccccc1	-39.9%
Cc1nn2c(N)c(-c3ccccc3)cnc2c1-c1ccccc1	-1.78%
Brc1ccc(-c2cn3cccnc3n2)cc1	19.9%
CC1CCCC(C)N1CCCNC(=O)c1cc2c(s1)-c1ccccc1OC2 (stereo not drawn)	-42%

Compound	activity change, negative = inhibition
O=C(/C=C\Nc1ccc2c(c1)OCO2)c1ccccn1	-33%
CC1CN(N=Cc2ccc([N+](=O)[O-])o2)C(=N)O1 (stereo not drawn)	-38.8%
O=[N+]([O-])c1ccc(/C=N/Nc2ccnc3cc(Cl)ccc23)o1	-25.8%
CCN(CC)S(=O)(=O)c1cccc(C(=O)N/N=C/c2ccc([N+](=O)[O-])o2)c1	-68.6%
CC(C)C(NC(=O)OCc1ccccc1)C(=O)OCC(=O)N1CCCCC1 (stereo not drawn)	13.4%
O=C(NC(=S)NCc1ccccc1)c1ccccc1	-1.25%
CCOc1ccc(-n2c(O)c(/C=N/Nc3nc(C)cc(C)n3)c3ccccc3c2=O)cc1	-11.6%
COc1ccc(Nc2oc(-c3ccc(OC)cc3)nc2C#N)cc1	12.9%
CC1CCN(C(=O)c2cc3ccccc3o2)CC1	5.53%
O=C(N/N=C/c1ccccc1)c1ccco1	-6.51%
Cc1cc(C(=O)N/N=C/c2ccc([N+](=O)[O-])o2)c(C)o1	-46%
O=C(Nc1nc2ccccc2s1)Nc1ccc(F)cc1F	1.35%
O=C(Nc1cnc2ccccn2c1=O)c1ccc(F)cc1	7.32%
O=C(N/N=C/c1cccc(Oc2ccc([N+](=O)[O-])cc2[N+](=O)[O-])c1)c1cncc(Br)c1	-17.8%
COc1cccc(/C=N/Nc2nc3ccccc3[nH]2)c1OC	3.26%
C[C@H]1CCC[C@]2(C)C[C@H]3OC(=O)C(CN4CCCCCC4)[C@H]3C=C12 (stereo partly drawn)	-14.2%
O=C(COC(=O)C1=COCCO1)Nc1c(F)cccc1F	6.62%
COc1cc(NC(=O)COc2cc(O)c3c(c2)OC(C)(C)CC3=O)cc(OC)c1OC	-9.31%
O=C(Nc1ccccc1Cl)Nc1cccc2cccnc12	-20.8%
Oc1ccccc1/C=N/Nc1cccc2cccnc12	-2.28%

Compound	activity change, negative = inhibition
O=C(N/N=C/c1cc(Br)ccc1O)c1ccncc1	-32.5%
Cn1cccc1-c1cc(C(=O)N/N=C/c2cc(Br)ccc2O)[nH]n1	-9.81%
O=C(CCCCC(=O)NN=Cc1ccccc1O)NN=Cc1ccccc1O	-4.07%
Cc1nc(NC(=O)C2CC2)sc1C(=O)Nc1ccccc1Cl	-0.052%
COc1ccc(C(=O)/C=C(\C)Nc2ccc3c(c2)OCO3)cc1	-1.82%
COc1cc(C2C(C#N)=C(N)Oc3cc4c(cc32)OCO4)cc(OC)c1OC (stereo not drawn)	10.1%
CCOc1ccc(NC(=O)Nc2cccc(C(=O)O)c2)cc1	-33.2%
O=C(Nc1nnc(Cc2ccccc2)s1)c1ccccc1	12.2%
CN(C)c1ccc(-n2cccc2/C=C/[N+](=O)[O-])cc1	-41.8%
Cc1cc(Cl)ccc1NC(=O)c1ccc2c(c1)OCO2	13.7%
Cc1ccc(OCC(=O)Nc2cccc(C)n2)c(C)c1	5.8%
CCN1CCN(c2ccc(S(=O)(=O)N3CCOCC3)cc2NC(=O)/C=C/c2ccc([N+](=O)[O-])cc2)CC1	-29%
COc1cccc(/C=C/C(=O)c2ccc3c(c2)OCCO3)c1OC	-7.96%
COc1ccc(/C=C/C(=O)NC(=S)N2CCN(c3ccccc3OC)CC2)cc1	-2.42%
O=[N+]([O-])c1cc(S(=O)(=O)N2CCCCCC2)ccc1F	-22.2%
CN(C)CCNc1ccc2nnn3c4ccc(O)cc4c(=O)c1c23	-23.3%
N=C1C(c2nc3ccccc3[nH]2)=C(O)CN1C1CCCCC1	-0.094%
COc1ccc(/C=C2\Sc3ccc(C(=O)NCCN4CCCCCC4)cc3N(C)C2=O)cc1	-30.5%

Reference: PubChem BioAssay AID493191 (Broad Institute, 2011)
